# In the supplement of paper PMC8728848:
# The full list was thinned out, with the strongest signals kept by preference.
# B1: Actd5 (Actinidia), P84527 (protein)
# chain: ISSCNGPCRDLNDCDGQLICIKGKCNDDPQVGTHICRGTTHSHQPGGCKPSGTLTCRGKSYPTYDCSPPVTSSTPAKLTNNDFSEGGDDGGPSECDESYHNNNERIVALSTGWYNGGSRCGKMIRITASNGKSVSAKVVDECDSRHGCDKEHAGQPPCRNNIVDGSNAVWSALGLDKNVGVVDITWSMA
# Key:
# Test in all cases: glycan array binding signal (z-score within array); higher = stronger binding
# Conditions in all cases: glycan notation: IUPAC condensed, linker removed
# [1] = target: GlcA3S(b1-3)Gal(b1-4)GlcNAc(b1-2)Man
# How it was run: (§1)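 The binding signal is a Z-score computed within each array and averaged over linkers. Arrays of the same protein sequence at different concentrations or buffers were also averaged together. Data originate from 3228 arrays in the Consortium for Functional Glycomics database, kept only where the protein sequence was available.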
# [2] = target: GlcA3S(b1-3)Gal(b1-4)GlcNAc(b1-3)Gal(b1-4)Glc
# How it was run: as §1
# [3] = target: GlcNAc(b1-2)[GlcNAc(b1-4)]Man(a1-3)[GlcNAc(b1-4)][GlcNAc(b1-2)Man(a1-6)]Man(b1-4)GlcNAc(b1-4)GlcNAc
# How it was run: as §1
# [4] = target: GlcNAc(b1-3)Gal(b1-4)GlcNAc(b1-3)Gal(b1-4)GlcNAc(b1-2)Man(a1-3)[GlcNAc(b1-3)Gal(b1-4)GlcNAc(b1-3)Gal(b1-4)GlcNAc(b1-2)Man(a1-6)]Man(b1-4)GlcNAc(b1-4)[Fuc(a1-6)]GlcNAc
# How it was run: as §1
# [5] = target: GlcNAc(b1-3)Gal(b1-4)GlcNAc(b1-6)[Gal(b1-3)]GalNAc
# How it was run: as §1
# [6] = target: GlcNAc(b1-3)Gal(b1-4)GlcNAc(b1-6)[GlcNAc(b1-3)]Gal(b1-4)GlcNAc
# How it was run: as §1
# [7] = target: Man(a1-2)Man(a1-2)Man(a1-3)Man
# How it was run: as §1
# [8] = target: Man(a1-2)Man(a1-2)Man(a1-6)[Man(a1-3)]Man
# How it was run: as §1
# [9] = target: Man(a1-2)Man(a1-3)[Man(a1-2)Man(a1-6)]Man(a1-6)[Man(a1-2)Man(a1-2)Man(a1-3)]Man(b1-4)GlcNAc(b1-4)GlcNAc
# How it was run: as §1
# [10] = target: Man(a1-2)Man(a1-6)[Man(a1-3)]Man(a1-6)[Man(a1-2)Man(a1-2)Man(a1-3)]Man
# How it was run: as §1
# [11] = target: Man(a1-3)[Man(a1-6)]Man(a1-6)[Man(a1-2)Man(a1-3)]Man(b1-4)GlcNAc(b1-4)GlcNAc
# How it was run: as §1
# [12] = target: Neu5Ac(a2-3)Gal(b1-3)GlcNAc(b1-3)GalNAc
# How it was run: as §1
# [13] = target: Neu5Ac(a2-3)Gal(b1-3)[GlcNAc(b1-6)]GalNAc
# How it was run: as §1
# [14] = target: Neu5Ac(a2-3)Gal(b1-4)GlcNAc(b1-2)Man(a1-3)[Neu5Ac(a2-3)Gal(b1-4)GlcNAc(b1-2)Man(a1-6)]Man(b1-4)GlcNAc(b1-4)[Fuc(a1-6)]GlcNAc
# How it was run: as §1
# [15] = target: Neu5Ac(a2-3)Gal(b1-4)GlcNAc(b1-2)[Neu5Ac(a2-3)Gal(b1-4)GlcNAc(b1-4)]Man(a1-3)[GlcNAc(b1-4)][Neu5Ac(a2-3)Gal(b1-4)GlcNAc(b1-2)[Neu5Ac(a2-3)Gal(b1-4)GlcNAc(b1-6)]Man(a1-6)]Man(b1-4)GlcNAc(b1-4)GlcNAc
# How it was run: as §1
# [16] = target: Neu5Ac(a2-3)Gal(b1-4)GlcNAc(b1-3)Gal(b1-4)GlcNAc(b1-3)Gal(b1-4)GlcNAc(b1-2)Man(a1-3)[Neu5Ac(a2-3)Gal(b1-4)GlcNAc(b1-3)Gal(b1-4)GlcNAc(b1-3)Gal(b1-4)GlcNAc(b1-2)Man(a1-6)]GalNAc
# How it was run: as §1
# [17] = target: Neu5Ac(a2-3)Gal(b1-4)GlcNAc(b1-3)Gal(b1-4)GlcNAc(b1-3)GalNAc
# How it was run: as §1
# [18] = target: Neu5Ac(a2-3)Gal(b1-4)GlcNAc(b1-3)GalNAc
# How it was run: as §1
# [19] = target: Neu5Ac(a2-3)Gal(b1-4)[Fuc(a1-3)]GlcNAc
# How it was run: as §1
# [20] = target: Neu5Ac(a2-3)Gal(b1-4)[Fuc(a1-3)]GlcNAc(b1-3)Gal(b1-4)GlcNAc
# How it was run: as §1
# [21] = target: Neu5Ac(a2-3)Gal(b1-4)[Fuc(a1-3)]GlcNAc(b1-6)[Gal(b1-3)]GalNAc
# How it was run: as §1
# [22] = target: Neu5Ac(a2-3)Gal(b1-4)[Fuc(a1-3)]GlcNAc(b1-6)[Neu5Ac(a2-3)Gal(b1-3)]GalNAc
# How it was run: as §1
# [23] = target: Neu5Ac(a2-3)Gal(b1-4)[Fuc(a1-3)]GlcNAc6S
# How it was run: as §1
# [24] = target: Neu5Ac(a2-3)[GalNAc(b1-4)]Gal(b1-4)GlcNAc(b1-3)GalNAc
# How it was run: as §1
# [25] = target: Neu5Ac(a2-6)Gal(b1-4)GlcNAc(b1-2)Man(a1-3)Man(b1-4)GlcNAc(b1-4)GlcNAc
# How it was run: as §1
# [26] = target: Neu5Ac(a2-6)Gal(b1-4)GlcNAc(b1-2)Man(a1-3)[Gal(b1-4)GlcNAc(b1-2)Man(a1-6)]Man(b1-4)GlcNAc(b1-4)GlcNAc
# How it was run: as §1
# [27] = target: Neu5Ac(a2-6)Gal(b1-4)GlcNAc(b1-2)Man(a1-3)[GlcNAc(b1-2)Man(a1-6)]Man(b1-4)GlcNAc(b1-4)GlcNAc
# How it was run: as §1
# [28] = target: Neu5Ac(a2-6)Gal(b1-4)GlcNAc(b1-2)Man(a1-6)[GlcNAc(b1-2)Man(a1-3)]Man(b1-4)GlcNAc(b1-4)GlcNAc
# How it was run: as §1
# [29] = target: Neu5Ac(a2-6)Gal(b1-4)GlcNAc(b1-3)Gal(b1-4)GlcNAc(b1-3)Gal(b1-4)GlcNAc(b1-2)Man(a1-3)[Neu5Ac(a2-6)Gal(b1-4)GlcNAc(b1-3)Gal(b1-4)GlcNAc(b1-3)Gal(b1-4)GlcNAc(b1-2)Man(a1-6)]GalNAc
# How it was run: as §1
# [30] = target: Neu5Ac(a2-8)Neu5Ac(a2-3)[GalNAc(b1-4)]Gal(b1-4)Glc
# How it was run: as §1
# Neu5Gc(a2-3)Gal(b1-4)Glc = target: Neu5Gc(a2-3)Gal(b1-4)Glc
# How it was run: as §1
binder,measurement,setting,value
B1,glycan array binding signal (z-score),[1],-0.597
same,glycan array binding signal (z-score),[2],-0.788
same,glycan array binding signal (z-score),[3],-0.558
same,glycan array binding signal (z-score),[4],3.06
same,glycan array binding signal (z-score),[5],-0.776
same,glycan array binding signal (z-score),[6],0.458
same,glycan array binding signal (z-score),[7],0.687
same,glycan array binding signal (z-score),[8],6.66
same,glycan array binding signal (z-score),[9],4.17
same,glycan array binding signal (z-score),[10],3.42
same,glycan array binding signal (z-score),[11],5.03
same,glycan array binding signal (z-score),[12],-0.064
same,glycan array binding signal (z-score),[13],-0.32
same,glycan array binding signal (z-score),[14],-0.173
same,glycan array binding signal (z-score),[15],-0.296
same,glycan array binding signal (z-score),[16],5.66
same,glycan array binding signal (z-score),[17],-0.279
same,glycan array binding signal (z-score),[18],0.374
same,glycan array binding signal (z-score),[19],-0.42
same,glycan array binding signal (z-score),[20],0.65
same,glycan array binding signal (z-score),[21],1.5
same,glycan array binding signal (z-score),[22],-0.33
same,glycan array binding signal (z-score),[23],-0.958
same,glycan array binding signal (z-score),[24],0.22
same,glycan array binding signal (z-score),[25],-0.071
same,glycan array binding signal (z-score),[26],-0.093
same,glycan array binding signal (z-score),[27],-0.252
same,glycan array binding signal (z-score),[28],-0.496
same,glycan array binding signal (z-score),[29],3.79
same,glycan array binding signal (z-score),[30],-0.363
same,glycan array binding signal (z-score),Neu5Gc(a2-3)Gal(b1-4)Glc,0.046
